Screens from PubChem.
Shown are actives, neighbours in structure and some others; about 4.1% of the full set was active somewhere.
ssDAF12 agonist: activators of S. stercoralis DAF-12 nuclear receptor. HEK293 ssDAF-12/GRIP1 lit1-tk-luc reporter, luminescence; % of 3 µM dafachronic acid response. activation, % at 6.8 µM. 370,000 tested, 1% active. AID 652126;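 active means activation above the mean over all tested compounds plus 3 SD, cut at about 0.9% in these data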;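 further: 0% = DMSO-only wells and 100% = 3 µM delta7-dafachronic acid wells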
hgDAF-12 ag: activates the H. glycines DAF-12 receptor ligand-binding domain | HEK293 GAL4-hgDAF12 UAS-luciferase reporter, agonist luminescence; normalized to butyrate control | activation, % at 6.8 µM | 370,000 tested, 1.8% active | AID 687014;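 active means activation above a cutoff set at the mean of all screened compounds plus 3 SD, cut at about 10% in these data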;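 further: 0% = DMSO wells and 100% = sodium butyrate wells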
hcDAF12 agonist: activates DAF-12 receptor from parasite H. contortus; AID 652067; 370,000 tested, 1.4% active; activation, % at 6.8 µM; HEK293 hcDAF-12 lit1-tk-luc reporter, luminescence; 0% DMSO, 100% Δ7-dafachronic acid;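 active means activation above the mean of all tested compounds plus 3 SD, cut at about 5.5% in these data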;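 further: 100% = response to 3 µM Δ7-dafachronic acid high control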
DAX1 inh-1: blocks DAX1 repression of SF-1 activated StAR promoter; HEK293T StAR-luciferase reporter, SF-1/DAX-1 repression relief; AID 652010; inhibition, % at 6.8 µM; 370,000 tested, 1.1% active;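 active means inhibition above the mean over all tested compounds plus 3 SD, cut at about 3.6% in these data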;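 further: 0% = DAX-1 cells with DMSO and 100% = cells lacking DAX-1 with DMSO; higher inhibition means more luminescence from relief of DAX-1 repression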
DAX1 inh-2: inhibitors of human orphan nuclear receptor DAX1 (NR0B1); AID 504766; inhibition, % at 6.75 µM; 340,000 tested, 0.99% active; HEK293 Gal4-DAX1 luciferase reporter, luminescence;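 active means inhibition above the mean over all tested compounds plus 3 SD, cut at about 4.2% in these data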;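 further: 0% = DAX1-transfected cells with DMSO and 100% = empty-vector control cells with DMSO; inhibition shows as a rise in luminescence from relieved DAX1 repression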
Target sequence (P51843 207-470 limits assumed): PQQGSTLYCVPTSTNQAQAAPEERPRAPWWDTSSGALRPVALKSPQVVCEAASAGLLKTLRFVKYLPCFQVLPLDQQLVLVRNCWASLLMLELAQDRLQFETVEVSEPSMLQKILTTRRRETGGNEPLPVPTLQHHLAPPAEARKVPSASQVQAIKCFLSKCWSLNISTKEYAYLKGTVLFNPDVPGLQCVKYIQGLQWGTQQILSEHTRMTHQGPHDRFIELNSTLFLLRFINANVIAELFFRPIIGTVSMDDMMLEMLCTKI
LXRb hcDAF ctr: LXR-beta agonism as hcDAF-12 counter-screen. shares compounds with hcDAF12 agonist. HEK293 Gal4-LXR tk-luc reporter, luminescence, 24 h; normalized: DMSO 0%, positive control 100%. activation, % at 6.8 µM. 3,400 tested, under 10 active. AID 743027;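 active means mean percent activation of the reporter above a cutoff set as the average over tested compounds plus their standard deviation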
Target sequence (P55055 whole entry, looked up, the tested form may be a part): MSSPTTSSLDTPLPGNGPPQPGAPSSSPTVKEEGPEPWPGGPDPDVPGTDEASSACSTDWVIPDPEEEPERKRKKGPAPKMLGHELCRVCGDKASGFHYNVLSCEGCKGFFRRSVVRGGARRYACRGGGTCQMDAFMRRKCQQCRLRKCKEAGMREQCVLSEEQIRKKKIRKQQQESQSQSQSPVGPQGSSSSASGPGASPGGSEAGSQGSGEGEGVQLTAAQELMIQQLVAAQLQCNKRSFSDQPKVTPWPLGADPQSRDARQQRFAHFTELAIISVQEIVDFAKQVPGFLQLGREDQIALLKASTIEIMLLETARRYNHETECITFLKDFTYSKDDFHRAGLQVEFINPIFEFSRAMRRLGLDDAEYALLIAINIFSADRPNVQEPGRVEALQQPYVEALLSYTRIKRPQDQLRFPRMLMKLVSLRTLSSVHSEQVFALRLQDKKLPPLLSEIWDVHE
hcDAF12 conf: confirmation of H. contortus DAF-12 agonists; activation, % at 6.8 µM; 3,400 tested, 61% active; AID 743032; HEK293 hcDAF-12 lit1-tk-luc reporter, luminescence; % of Δ7-dafachronic acid response; shares compounds with hcDAF12 agonist;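 active means mean activation across triplicate tests above the threshold derived from the earlier primary screen, cut at about 5.5% in these data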;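 further: 0% = DMSO only wells and 100% = 3 µM Δ7-dafachronic acid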
Starred values were filed as active, the others as inactive; . = not tested or not shown.

SMILES | ssDAF12 agonist | hgDAF-12 ag | hcDAF12 agonist | DAX1 inh-1 | DAX1 inh-2 | LXRb hcDAF ctr | hcDAF12 conf
c1ccc2c(c1)nc(-c1ccncc1)n2CCNc1nc(CN2CCCCC2)cs1 | -1.1 | 0.2 | 0.9 | 0.4 | 0.7 | . | .
Cc1ccc(-c2nc3cc(Cl)ccc3o2)cc1 | 0.9* | 8.4 | 8.2* | 2.9 | 3.8 | 1.9 | 16.1*
COc1ccc(C(=O)Nc2cccc(NC(C)=O)c2)cc1 | 0.1 | 3.3 | 0.1 | 1.1 | . | . | .
c1csc(-c2ccc(N3CCOCC3)nn2)c1 | 0.0 | 13.2* | 6.6* | 3.4 | -0.1 | 1.4 | 5.8*
Cc1occc1C(=O)N/N=C/c1ccc(N(C)C)cc1 | -0.2 | 9.2 | 7.3* | 2.8 | -1.9 | 1.4 | 7.2*
Cc1ccccc1CN1CCN(C(=O)[C@H]2O[C@@H](n3cnc(C(N)=O)n3)[C@H](O)[C@@H]2O)CC1 | -0.5 | -1.0 | 0.7 | -1.0 | . | . | .
O=C(Cn1nnc(-c2ccncc2)n1)Nc1ccc(F)cc1F | -1.4 | -2.1 | -2.3 | -1.5 | . | . | .
CCOC(=O)N1CCN(C(=O)C[C@H]2C[C@@]3(C(=O)OC)C(=C[C@H](COCc4ccccc4)O[C@@H]3C)N(CCc3ccc(OC)c(OC)c3)C2=O)CC1 | -1.5 | -1.3 | -3.1 | 1.3 | . | . | .
Cc1cc(Oc2cccnc2)ccc1NC(=O)Cc1cn(C)c2ccccc12 | -1.6 | -0.7 | -0.1 | -0.1 | . | . | .
CCc1ccc(/C=C/C(=O)c2ccc(N3CCOCC3)cc2)cc1 | -2.1 | 2.6 | 6.8* | 0.0 | -2.3 | -0.3 | 0.7
O=C(Cn1nnc2ccccc21)c1ccc(Br)cc1 | -1.5 | 1.5 | -0.3 | 1.2 | 1.5 | . | .
COc1cccc(C(=O)N(C)C(C)c2nc3ccccc3s2)c1 (stereo unspecified) | -0.7 | -2.2 | -1.2 | -0.2 | -0.2 | . | .
Cc1ccc(C(=O)Nc2cnc3ccccc3c2)cc1 | -2.4 | -12.0 | -3.3 | -2.9 | -5.8 | . | .
Cn1c(C(=O)Nc2ccccc2)cc2sccc21 | 1.4* | 11.1* | 7.0* | 1.0 | 3.8 | 0.8 | 11.7*
Cc1noc(/C=C/N(C)C)c1S(=O)(=O)N1CCc2ccccc21 | 0.2 | -3.1 | 7.4* | 0.3 | 2.3 | -0.2 | 5.7*
c1coc(-c2nnc3n2N=C(c2ccc4c(c2)OCO4)CS3)c1 | -1.4 | 0.3 | -1.7 | -1.4 | . | . | .
CCC[C@H]1[C@H](N)CC[C@@]23CCCN2C(=O)CCC[C@@H]13 | -0.7 | -2.8 | -2.2 | . | . | . | .
COc1ccc(CNc2ccccc2)cc1Br | -0.4 | 3.0 | -1.6 | -1.0 | 0.6 | . | .
COc1cc(O)c2c(=O)c(-c3ccc(O[C@@H]4O[C@H](CO)[C@@H](O)[C@H](O)[C@H]4O)cc3)coc2c1 | 0.9 | 12.1* | 7.2* | 1.5 | 1.9 | 1.6 | 5.5
C[C@H]1[C@@H](OC(=O)NCc2ccco2)CC[C@@]23CCCN2C(=O)CCC[C@@H]13 | -1.5 | 3.8 | 0.0 | . | . | . | .
Nc1cc2nn(-c3ccccc3)nc2cc1Cl | 3.4* | 22.3* | 14.5* | 4.4* | 2.2 | 1.5 | 16.9*
C[C@H](O)[C@@H]1CN2CCc3c([nH]c4c(-c5ccc6c(c5)OCO6)cccc34)[C@@H]2C[C@@H]1N(C)C(=O)c1ccco1 | -1.1 | -2.6 | 0.2 | -0.7 | . | . | .
O=C(Nc1ccc2c(c1)OCO2)c1noc2c1CCCCC2 | 0.2 | 12.2* | 9.0* | 4.4* | 0.5 | 1.3 | 6.1*
COC(=O)C1OC1c1cc([N+](=O)[O-])ccc1OC (stereo unspecified) | -0.6 | -1.9 | -1.0 | -1.0 | 0.6 | . | .
Cc1ccc(-n2nc3cc(C)c(N)cc3n2)cc1 | 2.5* | 11.2* | 15.4* | 3.9* | 2.6 | 1.5 | 15.8*
SMILES | ssDAF12 agonist | hgDAF-12 ag | hcDAF12 agonist | DAX1 inh-1 | DAX1 inh-2 | LXRb hcDAF ctr | hcDAF12 conf
CCc1ccc(-n2cc(-c3ccc([N+](=O)[O-])cc3)[nH]c2=S)cc1 | -0.5 | 4.9 | 0.5 | 0.8 | -0.1 | . | .
COc1ccccc1Nc1nc(-c2cccs2)cs1 | 1.6* | 10.0 | 8.2* | 1.8 | -0.5 | 1.8 | 16.0*
COc1ccc(-c2cc(-c3ccccc3)no2)cc1 | 0.9* | 11.4* | 10.6* | 4.0* | -0.5 | 2.0 | 10.8*
Cn1c2ccc(Cl)cc2c2nc3ccccc3nc21 | 2.4* | 11.7* | 8.8* | 2.5 | 1.6 | 0.3 | 8.5*
COC(=O)c1ccc(CSc2nc3ccccc3o2)cc1 | 0.7 | 9.6 | 2.0 | 2.5 | -1.2 | . | .
CN(C)c1cccc2c(S(=O)(=O)NCC3CCN(C(=O)C(=O)c4cc5ccccc5o4)CC3)cccc12 | -1.2 | -1.2 | -2.2 | -1.6 | . | . | .
O=C(CSCc1ccc(Br)cc1)N=Nc1c(O)[nH]c2ccccc12 | -1.1 | -0.4 | 0.8 | -0.4 | 1.3 | . | .
COc1ccccc1C(=O)NNC(=O)C1CC=CCC1 (stereo unspecified) | 4.0* | 3.1 | 7.2* | 0.1 | 2.5 | 0.1 | 7.2*
Cc1csc(NC(=O)c2cccnc2Cl)n1 | 1.1* | 5.4 | 8.7* | 0.5 | 3.0 | 0.5 | 10.9*
C#CCSc1nnnn1-c1ccc(Br)c(C)c1 | -0.3 | 3.7 | 10.0* | -0.3 | -0.8 | 0.1 | 4.8
COc1ccc2nc3sc(C(=O)NCCCN4CCc5ccccc5C4)cc3cc2c1 | 0.8 | 4.5 | 8.0* | 1.6 | -0.8 | 0.1 | 6.8*
O=C(OCC(=O)c1c[nH]c2ccccc12)c1cc2ccccc2cc1O | -1.1 | 0.7 | 8.0* | -0.4 | -1.0 | -0.3 | 3.7
COC(=O)C1CN(Cc2cn(Cc3ccc(Cl)cc3)nn2)CCS(=O)(=O)N1Cc1ccc(OC)cc1 (stereo unspecified) | -2.0 | -2.6 | -2.5 | -2.5 | . | . | .
COCCn1c(SCC(=O)N2CCCCCC2)nc2c([nH]c3ccccc32)c1=O | 0.3 | 2.9 | 7.2* | 0.9 | 0.7 | -0.3 | 0.3
O=c1c(=Nc2ccccc2O)c(=O)c2ccccc12 | -0.9 | -0.2 | 8.3* | -1.1 | -0.2 | 0.7 | 5.4
O=C1N/C(=N/O)S/C1=C/c1cccnc1 | -1.6 | -1.6 | 0.1 | 0.7 | 3.3 | . | .
Brc1ccccc1-c1nnc(SCc2nc3ccccc3s2)o1 | 2.5* | 10.7* | 12.4* | 2.8 | 0.7 | 0.9 | 9.6*
C/C(=N\NC(=O)c1ccc(F)cc1)c1cccc(NC(=O)c2cccc(F)c2)c1 | -0.9 | 2.9 | 2.9 | 0.5 | 0.4 | . | .
COc1ccc(-c2nnc3c4ccccc4c(C)nn23)cc1 | 0.5 | 6.9 | 6.7* | 1.1 | 2.0 | 0.3 | 5.7*
N=c1oc2ccccc2cc1-c1nc2ccccc2c(=O)[nH]1 | 0.5 | 1.2 | 8.3* | 1.7 | -0.2 | 0.3 | 5.2
O=C(Nc1ccc2[nH]c(=O)[nH]c2c1)Nc1ccc(F)cc1F | -1.7 | -1.8 | -1.9 | 0.1 | 0.1 | . | .
O=C(Nc1ccc2c(c1)OCO2)c1cccs1 | -0.3 | 11.9* | 6.6* | 2.7 | 0.7 | 0.8 | 6.1*
COc1ccc(S(=O)(=O)NCc2ccncc2)cc1NC(=O)c1ccccc1 | -1.6 | -6.2 | -3.4 | -7.5 | -2.2 | . | .
